Here are results for four compounds from PubChem BioAssay.

Inconclusive results are not listed. Calls of active or inactive are those of the source.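 How the source made its calls, unless noted: active means efflux inhibition above 0.42, the validation set average plus 4 SD; inconclusive means no clear call, values can overlap the other calls; inactive means the rest.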

Test [1] is described as follows: yeast TOR pathway RPL19A-GFP modulators, primary screen, cell-based, S. cerevisiae, multiplex flow cytometry (AID 1862; in the data active means percent of DMSO control GFP below about 86%;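 further: lower values mimic rapamycin by blocking the RPL19A rise seen in DMSO cells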). The settings on record: S. cerevisiae RPL19A-GFP strain, flow cytometry fluorescence, 3 h; at 10 µM; stronger effect = lower value. A general note: A flow cytometer gives signals particle by particle.
A short description of test [2]: modulators of MEP2-GFP levels in yeast, primary screen, S. cerevisiae, multiplex flow cytometry (AID 1867;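 active means GFP response, as percent of the DMSO control, above the screen-wide mean plus 3 SD, about 139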;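 further: median GFP channel fluorescence of barcode-gated MEP2-GFP cells measured by flow cytometry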). To be noted: S. cerevisiae MEP2-GFP strain, 3 h, at 10 µM, stronger effect = higher value, 100% means same as DMSO wells.
The nature of test [3]: modulators of CIT2-GFP expression in yeast, primary screen, S. cerevisiae, GFP fusion, multiplex flow cytometry (AID 1870;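 active means percent response above a set limit, the screen-wide mean plus 3 SD, cut at about 130% in these data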;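 further: barcoded CIT2-GFP strain pooled with four other GFP strains with rapamycin as positive control; median GFP fluorescence per well over plate mean of DMSO wells so 100% = DMSO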). The settings on record: 3 h, at 10 µM, stronger effect = higher value.
Test [4] in a line: modulators of LAP4-GFP expression in yeast, primary screen, S. cerevisiae, multiplex flow cytometry (AID 1873;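 active means GFP signal, as percent of the solvent control, above the screen mean plus 3 SD, about 149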). To be noted: 3 h, at 10 µM, stronger effect = higher value.
Test [5] can be described thus: modulators of AGP1-GFP expression in yeast TOR pathway, primary screen, cell-based, multiplex flow cytometry, S. cerevisiae (AID 1887;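 active means GFP signal above the screen-wide mean plus 3 SD, that is over about 124.5% of the solvent control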;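 further: AGP1-GFP fusion strain of S. cerevisiae within a five-strain barcoded multiplex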). To be noted: 3 h, at 10 µM, stronger effect = higher value.
A short description of test [6]: inhibitors of CD8+ T cell-vesicle binding, pilot screen, LFA-1/ICAM-1 modulator project, MLPCN validation set, flow cytometry (AID 2523;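 active means response below a set limit, under 55% cells CD8-positive and vesicle-bound, and CD8 cells' 90th-percentile brightness under 279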;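 on vesicle binding response: mean PE anti-B7-1 fluorescence of CD8+ cells relative to row control; 100% = QL9-loaded vesicles with DMSO vehicle in the same plate row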). The settings on record: 2C mouse CD8+ T cells, at 7 µM, stronger effect = lower value; double positive events: measured here: CD8+/vesicle+ event percentage.
In test [7] the target is Integrin beta-1 (Homo sapiens) + Integrin alpha-4 (Homo sapiens) (UniProt P13612+P05556). Nature of the test: inhibition of HUTS-21 binding to VLA-4, pilot screen, VLA-4 allosteric modulator project, U937 cells, HUTS-21 mAb, flow cytometry, validation set (AID 2674;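 active means inhibition above 50%, about 3 SD of the validation set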;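 further: antibody binding induced by the VLA-4 ligand LDV present at three times its Kd; 0% = LDV ligand with antibody and no compound and 100% = antibody without LDV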). To be noted: HUTS-21 LIBS mAb binding, at 6.7 µM, stronger effect = higher value, binding induced by LDV ligand.
Test [8] in a line: superoxide lowering in aged yeast cells, pilot screen, validation compound set (AID 2706;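 active means superoxide response below 65% of plate, a cut near 3 SD across the whole screen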;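 further: yeast exposed to compound for one week at 30 degrees C before staining; 100% = mean of all compound wells on the same plate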). To be noted: S. cerevisiae aging, superoxide DHE fluorescence; at 10 µM; stronger effect = lower value.
The target of test [9] is Beta-adrenergic receptor kinase 1 (Homo sapiens) (UniProt P25098). Nature of the test: GRK2 binders displacing RNA aptamer, biochemical, validation, human GRK2, bead flow cytometry (AID 488806;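 active means aptamer binding inhibition above 30%, about 3 SD of noise from non-fluorescent compounds; inactive means inhibition at or below 30%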). To be noted: bead-bound GRK2, FAM-aptamer displacement, at 10 µM, stronger effect = higher value.
In test [10] the target is Beta-2 adrenergic receptor (Homo sapiens) (UniProt P07550). In words: beta2AR agonists driving receptor internalization, pilot screen, cell-based, FAP fluorogen, flow cytometry, validation set (AID 504459;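 active means percent response above 42, roughly 3 SD of non-fluorescent test compounds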;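 further: agonist-driven loss of surface beta2AR via internalization measured by FAP dye flow cytometry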). To be noted: Am2.2-beta2AR cells, FAP surface receptor flow cytometry; at 10 µM; stronger effect = higher value.
In test [11] the target is AP-2 complex subunit beta (Homo sapiens) (UniProt P63010). In words: inhibitors of arrestin peptide binding to AP2, pilot screen, biochemical, validation set, GST-AP2 beads, flow cytometry (AID 504541;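 active means inhibition above 54%, about 3 SD of non-fluorescent compounds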;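 further: AP2 carries R879A mutation and is captured from E. coli lysate; bead-bound FITC arrestin peptide fluorescence measuring arrestin peptide binding to AP2; 0% = DMSO wells and 100% = excess unlabeled arrestin peptide control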). The settings on record: FITC arrestin peptide, at 10 µM, stronger effect = higher value, AP2 beta2 appendage fragment, R879A mutant.
Test [12] is described as follows: yeast V-ATPase proton transport modulators, S. cerevisiae, pHLuorin, HTS validation (AID 504600; in the data active means response above about 15%;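 further: plate controls were DMSO for no effect and reference compound for full effect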). To be noted: S. cerevisiae pHLuorin cytosolic pH, at 10 µM, stronger effect = higher value.
For test [13], the system named is anti-desmoglein-3 scFv antibody binding to human DSG3. In words: inhibitors of anti-DSG3 scFv binding to DSG3, pilot screen, biochemical, validation compound set, bead-based, flow cytometry (AID 588368;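 active means binding below the plate cutoff, the plate median minus 3 SD, with a reading above zero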;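 further: signal is the median channel fluorescence of bead-bound GFP antibody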). To be noted: Protein G beads, DSG3-Fc, scFv-GFP binding, at 10 µM, stronger effect = lower value.
A short description of test [14]: inhibitors of fungal efflux pumps CDR1, CDR2, MDR1, pilot screen, validation compound set, multiplex, phenotypic (AID 588506).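 Further: Nile Red retained in cells so higher fluorescence means more efflux inhibition; 0 = negative control wells and 1 = enniatin B 25 µM full block.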 The settings on record: S. cerevisiae pump-expressing triplex, Nile Red efflux flow cytometry; at 10 µM; stronger effect = higher value; the pumps come from Candida albicans.
Test [15] addresses ATP-binding cassette sub-family B member 6 (Homo sapiens) (UniProt Q9NP58). In words: ABCB6 transporter inhibitors, pilot screen, K562-ABCB6 cells, flow cytometry, validation set (AID 588550;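 active means inhibition above the screen-wide mean plus 3 SD, about 51%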;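 further: 0% = DMSO wells and 100% = benzethonium chloride 70 µM positive control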). To be noted: K562-ABCB6 porphyrin accumulation, 1 h, at 10 µM, stronger effect = higher value.
The nature of test [16]: promoters of myeloid differentiation in arrested cells, primary screen, cell-based, GFP/MAC1 double positive, flow cytometry, validation set (AID 588685;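 active means differentiation response of at least 50%, scaled between solvent and reference control, from cells with both markers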;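 further: compound exposure lasts four days before antibody staining and flow analysis; 0% = DMSO wells and 100% = 5 µM fulvestrant positive control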). To be noted: ER-HoxA9 marrow cells, stronger effect = higher value, normalized: vehicle 0, fulvestrant 100.

Beta-adrenergic receptor kinase 1 (Homo sapiens), sequence (P25098 whole entry, looked up): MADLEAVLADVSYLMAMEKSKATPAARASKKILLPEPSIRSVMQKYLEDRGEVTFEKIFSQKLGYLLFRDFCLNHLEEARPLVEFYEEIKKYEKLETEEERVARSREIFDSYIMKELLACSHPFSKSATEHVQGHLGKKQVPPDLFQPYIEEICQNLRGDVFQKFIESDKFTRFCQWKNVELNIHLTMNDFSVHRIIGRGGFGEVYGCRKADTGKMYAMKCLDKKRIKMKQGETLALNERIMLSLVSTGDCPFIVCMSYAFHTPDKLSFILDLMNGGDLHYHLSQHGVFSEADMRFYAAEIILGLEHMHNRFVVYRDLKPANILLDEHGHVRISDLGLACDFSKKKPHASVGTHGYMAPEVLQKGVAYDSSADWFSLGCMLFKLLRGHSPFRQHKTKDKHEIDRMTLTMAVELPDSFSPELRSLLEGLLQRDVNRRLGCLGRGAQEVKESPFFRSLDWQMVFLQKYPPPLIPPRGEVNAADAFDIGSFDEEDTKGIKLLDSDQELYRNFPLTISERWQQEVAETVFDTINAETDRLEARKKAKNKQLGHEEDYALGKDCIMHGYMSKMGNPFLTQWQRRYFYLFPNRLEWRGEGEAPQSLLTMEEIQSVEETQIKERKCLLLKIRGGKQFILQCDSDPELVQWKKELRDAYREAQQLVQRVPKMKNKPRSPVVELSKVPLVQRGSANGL
Integrin beta-1 (Homo sapiens) + Integrin alpha-4 (Homo sapiens), sequence (P05556 whole entry, looked up): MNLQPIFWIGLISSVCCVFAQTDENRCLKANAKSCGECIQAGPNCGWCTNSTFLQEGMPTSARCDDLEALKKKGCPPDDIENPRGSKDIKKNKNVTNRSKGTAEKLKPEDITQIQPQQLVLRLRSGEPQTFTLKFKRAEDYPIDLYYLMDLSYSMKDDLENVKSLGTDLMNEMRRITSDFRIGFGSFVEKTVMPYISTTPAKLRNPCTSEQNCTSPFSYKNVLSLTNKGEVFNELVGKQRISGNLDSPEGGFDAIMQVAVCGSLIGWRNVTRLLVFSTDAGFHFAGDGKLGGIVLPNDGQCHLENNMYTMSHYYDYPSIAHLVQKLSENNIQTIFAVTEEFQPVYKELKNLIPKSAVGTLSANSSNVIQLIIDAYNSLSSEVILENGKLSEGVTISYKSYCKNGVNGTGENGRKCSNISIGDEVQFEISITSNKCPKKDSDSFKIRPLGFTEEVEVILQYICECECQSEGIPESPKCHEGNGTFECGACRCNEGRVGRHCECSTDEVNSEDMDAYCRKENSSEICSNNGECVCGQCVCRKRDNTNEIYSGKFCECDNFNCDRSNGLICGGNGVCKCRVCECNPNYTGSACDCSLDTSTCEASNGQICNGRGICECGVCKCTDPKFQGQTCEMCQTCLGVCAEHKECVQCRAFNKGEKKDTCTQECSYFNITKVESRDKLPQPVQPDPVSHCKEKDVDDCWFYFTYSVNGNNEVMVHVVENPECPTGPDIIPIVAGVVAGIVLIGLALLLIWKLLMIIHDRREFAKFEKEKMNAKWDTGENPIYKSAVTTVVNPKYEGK
Integrin beta-1 (Homo sapiens) + Integrin alpha-4 (Homo sapiens), sequence (P13612 whole entry, looked up): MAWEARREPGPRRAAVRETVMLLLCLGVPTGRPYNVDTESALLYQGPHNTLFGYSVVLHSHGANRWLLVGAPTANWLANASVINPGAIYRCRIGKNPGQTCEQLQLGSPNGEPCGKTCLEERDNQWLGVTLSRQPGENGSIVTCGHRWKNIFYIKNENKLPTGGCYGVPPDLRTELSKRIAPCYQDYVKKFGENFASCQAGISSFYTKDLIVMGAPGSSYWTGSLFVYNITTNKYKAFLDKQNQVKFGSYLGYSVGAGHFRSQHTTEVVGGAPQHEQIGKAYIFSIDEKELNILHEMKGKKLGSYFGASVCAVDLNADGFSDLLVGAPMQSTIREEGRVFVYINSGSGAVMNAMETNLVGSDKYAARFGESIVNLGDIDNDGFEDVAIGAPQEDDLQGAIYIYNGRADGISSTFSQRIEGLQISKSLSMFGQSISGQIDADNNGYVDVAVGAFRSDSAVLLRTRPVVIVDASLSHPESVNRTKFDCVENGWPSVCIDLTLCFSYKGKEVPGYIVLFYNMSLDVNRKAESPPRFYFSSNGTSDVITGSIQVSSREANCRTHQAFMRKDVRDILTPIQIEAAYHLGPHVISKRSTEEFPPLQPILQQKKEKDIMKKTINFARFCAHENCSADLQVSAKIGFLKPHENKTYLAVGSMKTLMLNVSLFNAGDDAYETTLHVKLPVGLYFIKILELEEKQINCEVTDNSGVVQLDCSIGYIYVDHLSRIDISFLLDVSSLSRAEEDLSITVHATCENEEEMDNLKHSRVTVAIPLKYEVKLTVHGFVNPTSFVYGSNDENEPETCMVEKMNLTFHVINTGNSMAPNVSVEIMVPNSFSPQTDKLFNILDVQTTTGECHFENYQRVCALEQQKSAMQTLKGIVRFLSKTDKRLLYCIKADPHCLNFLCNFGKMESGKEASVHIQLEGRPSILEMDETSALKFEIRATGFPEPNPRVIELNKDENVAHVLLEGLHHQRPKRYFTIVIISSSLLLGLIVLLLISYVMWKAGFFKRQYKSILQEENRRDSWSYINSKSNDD
ATP-binding cassette sub-family B member 6 (Homo sapiens), sequence (Q9NP58 whole entry, looked up): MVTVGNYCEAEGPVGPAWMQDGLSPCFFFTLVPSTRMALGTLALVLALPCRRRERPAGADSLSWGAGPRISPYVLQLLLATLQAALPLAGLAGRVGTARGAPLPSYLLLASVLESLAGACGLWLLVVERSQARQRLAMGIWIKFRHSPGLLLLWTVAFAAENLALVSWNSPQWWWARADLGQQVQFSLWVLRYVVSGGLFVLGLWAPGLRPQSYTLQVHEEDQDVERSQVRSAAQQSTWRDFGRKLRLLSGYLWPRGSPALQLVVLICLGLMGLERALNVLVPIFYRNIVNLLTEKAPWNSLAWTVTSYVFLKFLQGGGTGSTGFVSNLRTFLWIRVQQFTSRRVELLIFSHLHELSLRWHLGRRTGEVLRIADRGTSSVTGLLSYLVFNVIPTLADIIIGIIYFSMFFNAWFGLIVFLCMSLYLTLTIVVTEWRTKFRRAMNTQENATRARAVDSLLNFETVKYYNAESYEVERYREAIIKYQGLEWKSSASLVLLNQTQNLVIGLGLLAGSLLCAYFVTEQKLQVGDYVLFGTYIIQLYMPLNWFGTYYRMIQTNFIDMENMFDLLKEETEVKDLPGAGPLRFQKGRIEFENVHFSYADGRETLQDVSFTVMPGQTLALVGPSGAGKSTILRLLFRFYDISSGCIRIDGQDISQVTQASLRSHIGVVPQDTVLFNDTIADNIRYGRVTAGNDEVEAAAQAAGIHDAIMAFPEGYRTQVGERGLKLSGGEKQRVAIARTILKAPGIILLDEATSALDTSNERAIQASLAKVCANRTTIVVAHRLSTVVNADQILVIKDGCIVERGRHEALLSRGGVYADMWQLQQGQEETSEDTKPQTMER
AP-2 complex subunit beta (Homo sapiens), sequence (P63010 whole entry, looked up, the tested form may be a part, one chain of several): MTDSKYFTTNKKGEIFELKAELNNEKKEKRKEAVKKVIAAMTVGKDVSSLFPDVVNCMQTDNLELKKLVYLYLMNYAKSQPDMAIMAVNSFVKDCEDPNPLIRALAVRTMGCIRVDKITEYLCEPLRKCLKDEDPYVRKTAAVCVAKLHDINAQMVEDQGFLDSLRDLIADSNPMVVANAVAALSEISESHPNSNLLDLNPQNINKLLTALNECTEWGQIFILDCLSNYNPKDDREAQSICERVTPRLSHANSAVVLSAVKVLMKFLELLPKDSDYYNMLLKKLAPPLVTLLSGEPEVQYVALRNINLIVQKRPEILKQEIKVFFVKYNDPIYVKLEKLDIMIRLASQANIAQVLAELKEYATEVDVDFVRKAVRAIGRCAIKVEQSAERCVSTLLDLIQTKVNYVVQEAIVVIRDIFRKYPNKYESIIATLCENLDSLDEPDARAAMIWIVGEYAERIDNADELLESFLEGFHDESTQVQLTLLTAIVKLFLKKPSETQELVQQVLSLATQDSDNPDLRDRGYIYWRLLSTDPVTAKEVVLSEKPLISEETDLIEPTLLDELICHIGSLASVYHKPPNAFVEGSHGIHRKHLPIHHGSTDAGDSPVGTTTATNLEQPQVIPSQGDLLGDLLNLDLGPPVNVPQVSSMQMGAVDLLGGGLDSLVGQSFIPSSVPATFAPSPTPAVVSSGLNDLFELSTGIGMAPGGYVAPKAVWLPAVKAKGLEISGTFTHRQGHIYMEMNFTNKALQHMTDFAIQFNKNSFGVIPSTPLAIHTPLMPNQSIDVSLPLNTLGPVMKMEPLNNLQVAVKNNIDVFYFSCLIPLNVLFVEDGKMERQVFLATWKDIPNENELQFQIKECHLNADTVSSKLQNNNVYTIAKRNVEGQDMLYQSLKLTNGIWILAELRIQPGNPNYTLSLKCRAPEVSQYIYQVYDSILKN
Beta-2 adrenergic receptor (Homo sapiens), sequence (P07550 whole entry, looked up): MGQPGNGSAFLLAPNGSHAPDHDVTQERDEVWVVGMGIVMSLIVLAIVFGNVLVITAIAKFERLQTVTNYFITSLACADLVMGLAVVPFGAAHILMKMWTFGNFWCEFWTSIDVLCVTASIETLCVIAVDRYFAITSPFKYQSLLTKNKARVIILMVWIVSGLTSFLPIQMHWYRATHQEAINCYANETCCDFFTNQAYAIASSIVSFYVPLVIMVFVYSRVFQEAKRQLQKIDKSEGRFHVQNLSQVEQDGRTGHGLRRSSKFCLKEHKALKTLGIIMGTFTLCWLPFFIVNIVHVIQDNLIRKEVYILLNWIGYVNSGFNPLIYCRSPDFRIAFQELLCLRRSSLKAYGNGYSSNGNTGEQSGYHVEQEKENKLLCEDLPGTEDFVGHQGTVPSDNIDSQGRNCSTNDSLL

On to `CC(=O)Oc1cc2oc(=O)cc(C)c2cc1OC(C)=O`, for which the percent of DMSO control GFP in [1] was 101% (inactive). Moreover, the GFP response vs DMSO in [2] was 102% (inactive); in test [4] it was 73.5% (inactive). Also, the percent response of DMSO control in test [3] was 99.6% (inactive). Further, the GFP response, % of DMSO in test [5] was 86% (inactive). In addition, the double positive events in [6] worked out at 60%. For the same compound, in test [6], the vesicle binding response is 207% (inactive). Besides, the inhibition in [7] was -5.89% (inactive); in [11] it was 3.54% (inactive); in test [15], 7% (inactive). In test [8], the superoxide response (% of plate) was 102% (inactive). The aptamer binding inhibition in test [9] is 10% (inactive). The response in [10] is -3.64% (inactive); in [12], 1.09% (inactive). In [13], the binding (% of control) is 101% (inactive). Besides, the efflux inhibition (fraction of control) in test [14] is 0.08 (inactive). Further, in test [16], the differentiation response is -15.2% (inactive).

With `CC1CCCC(C)N1NC(=O)c1ccc(Cl)c(S(N)(=O)=O)c1` (stereo not drawn), the percent of DMSO control GFP in [1] is 88% (inactive). In addition, the GFP response vs DMSO in test [2] was 126% (inactive); in [4], 85.8% (inactive). In addition, the percent response of DMSO control in test [3] was 91.3% (inactive). For the same compound, the GFP response, % of DMSO in test [5] is 96.3% (inactive). Besides, the double positive events in test [6] was found to be 65.1%. Besides, in test [6], the vesicle binding response is 128% (inactive). In addition, the inhibition in test [7] is -3.24% (inactive); in [11], -5.07% (inactive); in test [15] it was 10% (inactive). Further, the superoxide response (% of plate) in test [8] is 98.3% (inactive). The aptamer binding inhibition in test [9] is 3% (inactive). For the same compound, the response in test [10] is -7.28% (inactive); in test [12], -0.52% (inactive). Moreover, the binding (% of control) in [13] is 101% (inactive). In addition, the efflux inhibition (fraction of control) in test [14] is 0.09 (inactive). In addition, the differentiation response in [16] was -0.82% (inactive).

As to `COc1cc2[nH]c3c(=O)n(CCN4CCOCC4)cnc3c2cc1OC`, the percent of DMSO control GFP in test [1] was 101% (inactive). Besides, the GFP response vs DMSO is 96.3% (inactive) in [2] and 101% (inactive) in test [4]. Moreover, the percent response of DMSO control in test [3] is 101% (inactive). In [5], the GFP response, % of DMSO was 99.4% (inactive). In addition, the double positive events in test [6] came to 60.3%. For the same compound, the vesicle binding response in test [6] is 172% (inactive). The inhibition is -7.25% (inactive) in test [7], 13.5% (inactive) in test [11] and 5% (inactive) in [15]. In addition, the superoxide response (% of plate) in [8] is 98.5% (inactive). For the same compound, the aptamer binding inhibition in [9] is 3% (inactive). In addition, the response in test [10] is -0.47% (inactive); in [12], -1.31% (inactive). Moreover, the binding (% of control) in test [13] is 102% (inactive). In addition, the efflux inhibition (fraction of control) in test [14] is -0.17 (inactive). In addition, the differentiation response in test [16] was 4% (inactive).

As for `C=CCn1c(N2CCCCCC2)nc2c1c(=O)n(C)c(=O)n2C`, in [1], the percent of DMSO control GFP was 97.6% (inactive). In addition, the results for the GFP response vs DMSO in test [2] and in [4] were 97.6% (inactive) and 104% (inactive), respectively. The percent response of DMSO control in test [3] was 95.7% (inactive). In addition, the GFP response, % of DMSO in test [5] was 114% (inactive). In addition, the double positive events in test [6] is 63.5%. Moreover, in test [6], the vesicle binding response was 220% (inactive). For the same compound, the figures for the inhibition in [7], in test [11] and in test [15] were 7.4% (inactive), -11.7% (inactive) and 7% (inactive), respectively. The superoxide response (% of plate) in test [8] was 112% (inactive). Besides, in test [9], the aptamer binding inhibition was 3% (inactive). Besides, the response in test [10] was -47.3% (inactive); in test [12] it was 0.52% (inactive). In addition, the binding (% of control) in test [13] was 95.9% (inactive). Further, the efflux inhibition (fraction of control) in test [14] is 0.17 (inactive). Further, the differentiation response in test [16] was -11.9% (inactive).

As a reminder, the inhibition is the change of the read-out against control, counted positive when it falls.
